Test results: ChEMBL document CHEMBL4513216, “Probing the Open Global Health Chemical Diversity Library for Multistage-Active Starting Points for Next-Generation Antimalarials” (ACS Infect Dis, 2020)
Screen size: about 65,000 compounds; about 2,100 (3.2%) showed an effect of 50% or more. The median lay at about -52%. The entries come from a sample that favours strong results as a whole.

Tested on: Plasmodium falciparum
Experiment: Screen against P. falciparum Asexual Blood Stage (ABS), at 5uM
Type: functional, Dd2
Settings: tested at 5 uM

Compound	INHIBITION [%]
CC(C)(C)C(N)C1=NC(=C2N=CN=N2)NO1 (stereo not given)	-49.9
COc1ccc(-c2csc3c2c(N)nc(=O)n3CCCN(C)C)cc1	54.2
O=C(c1cccnc1SC/C=C/c1ccccc1)N1CC[C@H](O)C1	-66.8
c1ccc(-c2nc3c(c(NCCn4cccc4)n2)CCNCC3)nc1	-0.552
Cc1cc(C)nc(N2CCCC(c3nccn3CCCN(C)C)C2)c1 (stereo not given)	51.7
Cc1cc2c(N)nc(=O)n(CC(=O)Nc3cccc(Cl)c3)c2s1	-44.3
O=C(CC1CC1)NCc1cn2c(n1)CN(Cc1cccc(F)c1)CC2	-52
N[C@H]1CN(S(=O)(=O)c2ccccc2)C[C@@H]1C1CC1	-0.57
CC(O)(CNC(=O)c1c(F)cccc1Cl)c1ccco1 (stereo not given)	-45.8
Cc1nc(COC(=O)c2cccc3c2OCCO3)no1	-17
OC[C@H]1CN(Cc2c(Cl)cncc2Cl)C[C@H]1CN1CCCCCC1	12.6
O=C(c1cccnc1)N1CCCC1c1cc[nH]n1 (stereo not given)	-66.5
Cc1nc(C)n(CC2CCCCN2Cc2nc(-c3ccoc3)no2)n1 (stereo not given)	-49.9
Cc1cc(Oc2ccccc2F)nc(C2CCCCN2)n1 (stereo not given)	57.5
COc1ccc(CC2CN(C3CCSCC3)CCO2)cc1 (stereo not given)	-96.7
Cc1ncc(-c2ccnc(N3CCC[C@@H]3CO)n2)c(-c2cccnc2)n1	-23.8
O=C(CC1COCCN1S(=O)(=O)c1ccccc1)NCc1ccccn1 (stereo not given)	-170
O=C(NCCNC1CCCCC1)c1cccs1	-44.7
Cc1cc(-c2cnc(N3CCSCC3)nc2C(C)C)on1	63.8
COc1cccc(CN2CCCCCC2c2cccs2)c1O (stereo not given)	3.59
COc1cc(C)ccc1OCC(=O)Nc1ccnc(OCCN(C)C)c1	-18.6
CCn1ccnc1CN1CCN(CC(=O)NC(C2CC2)C2CC2)CC1	61.4
CN1CCN(c2ncc(-c3cnccn3)c([C@H]3CCCO3)n2)CC1	-10.1
Cc1nn(CC(C)C)c(N(C)C)c1CNCc1ccc2c(c1)OCO2	54.6
Cc1cccc(CN2CCCC3(CCC(=O)N3CCN(C)C)CC2)n1 (stereo not given)	45.5
c1cnc(N2CCC(OCCN3CCCCC3)C2)nc1 (stereo not given)	-58
CCn1nnc2c1C(COCCN(C)C)CN(Cc1ccco1)C2 (stereo not given)	-67.6
CC(C)N1CCC(CNC(=O)COc2ccc(F)cc2F)C1 (stereo not given)	53.3

Compound	INHIBITION [%]
O=C(NCc1cn2c(n1)CN(CC1CCOCC1)CC2)C1CCC1	-14.2
Cc1cccc(CN2C[C@@H]3OCCN(c4ccnc(N(C)C)n4)[C@@H]3C2)c1	52.5
CC1=N[C@@]2(CC[C@@H]3CN(Cc4ccccc4)C[C@@H]32)C(=O)N1CC1CC1	17.7
O=C1C(N2CC[C@@H](O)C2)CCCN1Cc1cccc(C(F)(F)F)c1 (stereo not given in full)	-51.6
COCC(NC(=O)c1cn(-c2cccc(Cl)c2F)nn1)C1CC1 (stereo not given)	-24.2
COc1ccc(F)c(F)c1CN1CC(=O)N(c2ccccc2C)CC1C (stereo not given)	30.6
COc1ccc(CN(C)C(=O)Cc2c(C)nn(C)c2C)cc1F	-154
Fc1ccc(CN2CCCC2Cn2cccn2)c2ncccc12 (stereo not given)	59.1
Cc1nc(CCNC(=O)c2cc(C(C)C)nn2C)sc1C	-66
CN(C)c1ncnc2c1CCN(CC1CCOCC1)CC2	-55.1
Clc1cc(NCc2ncc[nH]2)nc2[nH]ccc12	-48.4
CC(=O)N1CCO[C@@H]2CN(Cc3ccccc3F)C[C@@H]2C1	-77.7
CC(=O)NC1CCCN(Cc2ccn(C)c(=O)c2)C1 (stereo not given)	-10.7
CN(C)CCC1CCCCN1Cc1cnc(-c2ccccn2)nc1 (stereo not given)	38.9
O=C(c1ncoc1C1CC1)N1CCN(CCOc2ccccc2)CC1	-35.9
Nc1ccc(CC2CCCN(Cc3c[nH]cn3)C2)nn1 (stereo not given)	-87
Cc1cccc2c(CCNC(=O)[C@H](N)c3ccccc3)c[nH]c12	61.2
Cc1cnn(C2CN(Cc3nnc(-c4ccccc4Cl)o3)C2)c1	11.9
CC(=O)N1CCCC1c1cncc(Oc2ccc(F)cc2)n1 (stereo not given)	-118
CN(C)c1ccc(CNC2(c3ccc(F)cc3)CCOCC2)cc1F	28.8
CCOc1nnc(CN(CC)CC(=O)Nc2c(F)cccc2F)s1	-13.5
CSc1ccc(CNC2(c3ccc(F)cc3)CCOCC2)cc1	31.4
CC1CCCCN1C(=O)CCc1nnc(-c2ccccc2)o1 (stereo not given)	-26.9
O=S(=O)(c1cccnc1)N1CCN(Cc2nc(-c3cccs3)cs2)CC1	-29
COCCN1CCC2(CC1)CC(NC(=O)CN(C)C)c1ccccc1O2 (stereo not given)	67.7
c1cc(CN2CCCC2)ccc1CNc1cncc2nnnn12	-31.2
CC(C)NC(=O)C1(Cc2ccccc2-c2cccs2)CCNC1 (stereo not given)	68.3
